The supplement of paper PMC10981050
Values joined by “and” are separate entries in the source; they are usually repeats but may differ in a detail not shown here. Equal values may be shown once. Where a name gives a salt, the structure may show the parent alone.

Key:
Experiment in all cases: cell viability relative to vehicle control; higher = less cytotoxic
Conditions in all cases: 10 µM
K562 = system: K562
How it was run: (§1)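 Screening covered the Selleck bioactive, kinase and epigenetic probe libraries, less identity-inconsistent compounds, on CRISPR-edited mutant clones and isogenic wild-type clones of four leukaemia lines. Cells, at 2000 per well in 50 µL medium, received a single 10 µM acoustically dispensed dose. After 48 h the supernatant was removed and CellTiter-Glo luminescence was read. Viability was analysed in Genedata Screener as percent of the on-plate vehicle control.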

MARIMO = system: MARIMO
How it was run: as §1

MOLM14 = system: MOLM14
How it was run: as §1

OCI-AML2 = system: OCI-AML2
How it was run: as §1

SMILES	cell viability (K562; SRSF2 genotype: SRSF2 P95H/wt)	cell viability (K562; SRSF2 genotype: SRSF2 wt/wt) [%]	cell viability (MARIMO; SRSF2 genotype: SRSF2 P95H/wt) [%]	cell viability (MARIMO; SRSF2 genotype: SRSF2 wt/wt) [%]	cell viability (MOLM14; SRSF2 genotype: SRSF2 P95H/wt) [%]	cell viability (MOLM14; SRSF2 genotype: SRSF2 wt/wt) [%]	cell viability (OCI-AML2; SRSF2 genotype: P95H/wt) [%]	cell viability (OCI-AML2; SRSF2 genotype: wt/wt) [%]
CO[C@H]1C[C@@H]2CC[C@@H](C)[C@@](O)(O2)C(=O)C(=O)N2CCCC[C@H]2C(=O)O[C@H]([C@H](C)C[C@@H]2CC[C@@H](OP(C)(C)=O)[C@H](OC)C2)CC(=O)[C@H](C)/C=C(\C)[C@@H](O)[C@@H](OC)C(=O)[C@H](C)C[C@H](C)/C=C/C=C/C=C/1C [Deforolimus (MK-8669)]	71.2% and 68.8%	70.8	75	75	54.2	60.8	67.5	64
CN(N=O)C(=O)NC1C(O)OC(CO)C(O)C1O (configuration not stated) [Streptozotocin (STZ)]	103%	105	98.3	104	97.2	103	100	107
c1ccc(NCc2ccc(CNc3ccccn3)cc2)nc1	91.8% and 94.5%	85	89	91.9	87.2	92.9	78.6	84.2
Nc1ccc(O)c(C(=O)O)c1 [Mesalamine (Lialda)]	94.9% and 87.4%	90.1	89.8	94.7	87.3	92.1	97.2	100
O=c1[nH]c(=O)n(C2CCCO2)cc1F (configuration not stated)	107% and 105%	103	96.4	108	99.7	104	93.9	105
Cc1cc(C2CCCCC2)n(O)c(=O)c1 [Ciclopirox ethanolamine]	59.6% and 58.8%	47.2	21.4	26.4	8.86	2.23	18	18
Nc1cc[nH]c(=O)n1 [Cytosine]	102% and 93.8%	99.5	102	110	107	104	102	107
CC(C)=CC(=O)O[C@H]1Cc2cc3ccc(=O)oc3cc2OC1(C)C [Decursin]	89.5% and 93.4%	90	81.6	88.5	91.1	92.5	83.7	87
Nc1ccc(-c2ccc3ncc4ccc(=O)n(-c5cccc(C(F)(F)F)c5)c4c3c2)cn1 [Torin 2]	13.4% and 21.3%	16.9	16.5	20.9	1.07	2.53	1.62	7.04
O=c1c(O)c(-c2ccc(O)cc2O)oc2cc(O)cc(O)c12 [Morin hydrate (Aurantica)]	94.3% and 106%	106	108	108	107	107	107	102
CC1(C)S[C@@H]2[C@H](NC(=O)[C@H](NC(=O)N3CCNC3=O)c3ccccc3)C(=O)N2[C@H]1C(=O)O [Azlocillin sodium salt]	90.4% and 87.6%	81.5	82.3	92.1	86.4	88.6	88	91.8
Oc1cc(O)c(Cl)cn1 [Gimeracil]	105% and 98.5%	92.4	101	109	102	107	101	111
CN(C)CCc1c[nH]c2ccc(CS(=O)(=O)N3CCCC3)cc12 [Almotriptan malate (Axert)]	101% and 87%	91	84.3	101	96.9	95.9	99.2	87.6
CC(C)=CCC[C@](C)(O)[C@H]1CC[C@]2(C)[C@@H]1[C@H](O)C[C@@H]1[C@@]3(C)CC[C@H](O[C@@H]4O[C@H](CO)[C@@H](O)[C@H](O)[C@H]4O[C@@H]4O[C@H](CO)[C@@H](O)[C@H](O)[C@H]4O)C(C)(C)[C@@H]3CC[C@]12C [20S-Ginsenoside Rg3]	107% and 97.7%	101	108	108	101	102	105	104
COC(=O)[C@H](c1ccccc1Cl)N1CCc2sccc2C1 [Clopidogrel (Plavix)]	98.2% and 98.5%	94.4	78.9	101	94.1	96.9	85.4	93.4
CC(C)C(=O)OCC(=O)[C@@]12O[C@H](C3CCCCC3)O[C@@H]1C[C@H]1[C@@H]3CCC4=CC(=O)C=C[C@]4(C)[C@H]3[C@@H](O)C[C@@]12C [Ciclesonide]	57% and 55.7%	62.1	63.6	68.9	41.4	41.6	25.5	59.6
CCC(=O)NC[C@@H]1C[C@H]1c1cccc2c1CCO2 [Tasimelteon]	92.1% and 87.6%	84.4	92.1	101	89	93.1	88	99.3

SMILES	cell viability (K562; SRSF2 genotype: SRSF2 P95H/wt)	cell viability (K562; SRSF2 genotype: SRSF2 wt/wt) [%]	cell viability (MARIMO; SRSF2 genotype: SRSF2 P95H/wt) [%]	cell viability (MARIMO; SRSF2 genotype: SRSF2 wt/wt) [%]	cell viability (MOLM14; SRSF2 genotype: SRSF2 P95H/wt) [%]	cell viability (MOLM14; SRSF2 genotype: SRSF2 wt/wt) [%]	cell viability (OCI-AML2; SRSF2 genotype: P95H/wt) [%]	cell viability (OCI-AML2; SRSF2 genotype: wt/wt) [%]
Cc1ccc2nc(CN(CCN(Cc3nc4ccc(C)cc4[nH]3)Cc3nc4ccc(C)cc4[nH]3)Cc3nc4ccc(C)cc4[nH]3)[nH]c2c1	1.04% and 0.84%	1.19	0.68	0.61	0.58	0.53	0.47	0.63
N#Cc1ccc2ncnc(NCCc3ccccc3)c2c1 [Senexin A]	85% and 87.1%	92.4	91.8	94	77.1	95.1	58.2	63
N=C1NC(=O)/C(=C/c2ccc(O)cc2)S1 [Mirin]	93.7% and 96.5%	101	86.4	87.3	76.5	85.1	64.9	71
CC1=CCC2CC1C2(C)C (configuration not stated)	99.8% and 101%	99.4	95.5	94.5	98.5	99.8	97	102
CC(C)C[C@@H](C=O)NC(=O)[C@H](CC(C)C)NC(=O)[C@H](CC(C)C)NC(=O)OCc1ccccc1	1.82% and 1.99%	1.37	0.54	1.13	0.49	0.53	0.36	0.41
Cc1ncc([N+](=O)[O-])n1CC(O)CCl (configuration not stated) [Ornidazole]	96.6% and 100%	94.7	102	104	91.9	105	103	106
OC[C@@H](O)[C@@H](O)[C@@H](O)CO [Ribitol (Adonitol)]	94.5% and 97%	96.2	89.7	93.4	97.9	94.3	90	97.9
C[C@@H]1CC[C@@]2(OC1)O[C@H]1C[C@H]3[C@@H]4CC=C5C[C@@H](O[C@@H]6O[C@H](CO)[C@@H](O[C@@H]7O[C@@H](CO)[C@H](O)[C@H]7O)[C@H](O)[C@H]6O[C@@H]6O[C@@H](C)[C@H](O)[C@@H](O)[C@H]6O)CC[C@]5(C)[C@H]4CC[C@]3(C)[C@H]1[C@@H]2C [Polyphyllin I]	0.33%	0.31	0.37	0.67	0.32	0.29	0.21	0.36
CNC(=O)c1c(F)cccc1Nc1nc(Nc2cc3c(cc2OC)CCN3C(=O)CN(C)C)nc2[nH]ccc12	6.79% and 7.34%	5.25	46.2	38.8	0.66	0.35	0.91	1.46
CN(C)CCOc1ccc(-c2nc(-c3ccncc3)c(-c3ccc4c(c3)CC/C4=N\O)[nH]2)cc1	1.3% and 2.07%	0.83	11.5	4.32	30.2	49.3	6.47	15.8
c1ccc2occc2c1 [2,3-Benzofuran]	105% and 91%	99.1	93.7	107	98.4	105	90.6	98.6
CC(C)=CC[C@@H](O)C1=CC(=O)c2c(O)ccc(O)c2C1=O [Shikonin]	1.68% and 0.52%	0.87	0.3	0.35	0.44	0.28	0.19	0.25
Cc1noc(-c2ccc(CSCCC(=O)O)cc2)c1NC(=O)OC(C)c1ccccc1Cl (configuration not stated)	106% and 105%	104	101	113	104	102	104	111
Cc1ncc([N+](=O)[O-])n1CCO [Metronidazole (Flagyl)]	105% and 104%	109	107	109	104	103	106	111
C[C@]1(COc2ccc(N3CCC(Oc4ccc(OC(F)(F)F)cc4)CC3)cc2)Cn2cc([N+](=O)[O-])nc2O1 [Delamanid]	97.1% and 93.5%	93.5	94.6	100	94.9	101	83.8	88.6
CC(=O)Nc1cccc(-n2c(=O)n(C3CC3)c(=O)c3c(Nc4ccc(I)cc4F)n(C)c(=O)c(C)c32)c1	67.7% and 87.2%	77.8	39.6	38.5	42.3	27.1	39.8	41.6
COC(=O)C1=C(C#N)NC(C)=C(C(=O)OC(C)C)C1c1cccc([N+](=O)[O-])c1 (configuration not stated) [Nilvadipine (ARC029)]	81.2% and 85.3%	80.7	76	79.7	80.9	84.7	103	97.2
